Laboratory results as given in PubChem BioAssay (EPA / NIEHS).
Results filed as inconclusive are left out. Activity calls are given as the source filed them. How the source made its calls: active means hit-call score of the fitted dose curve at least 0.9, where 1 is the maximum; inconclusive means response in the unintended direction; inactive means score below 0.9.

Target: human Dopamine Transporter (DAT), SLC6A3 (gene 6531) (UniProt Q01959)
Assay: NVS_TR_hDAT: NovaScreen (NVS) Transporter Assay for human Dopamine Transporter (DAT) (AID 2283374)
Protocol: NVS_TR_hDAT is a biochemical, single-readout assay that uses extracted gene-proteins in a cell-free assay. Measurements were taken 1 hour after chemical dosing in a 96-well plate.NVS_TR_hDAT is one of one assay component(s) measured or calculated from the NVS_TR_hDAT assay. It is designed to make measurements of radioligand binding, a form of binding reporter, as detected with scintillation counting signals by Filter-based radiodetection technology.Data from the assay component NVS_TR_hDAT was analyzed into 1 assay endpoint. This assay endpoint, NVS_TR_hDAT, was analyzed in the positive analysis fitting direction relative to DMSO as the negative control and baseline of activity. Using a type of binding reporter, loss-of-signal activity can be used to understand changes in the binding as they relate to the gene SLC6A3. Furthermore, this assay endpoint can be referred to as a primary readout, because the performed assay has only produced 1 assay endpoint. To generalize the intended target to other relatable targets, this assay endpoint is annotated to the transporter intended target family, where the subfamily is neurotransmitter transporter.
Binding assays used specific radioligands (tritiated, iodinated) with non-radioactive competitive displacement ligands in agonist or antagonist protocols (as indicated) and various reference compounds and inhibitors to titrate specific binding to receptors and transporters. Most enzyme assays (CYPs, kinases, phosphatases, proteases, HDACs) used recombinant protein and specific substrates (fluorescence mostly, some colorimetric and radioactive) and inhibitors, followed by a biochemical separation of substrate and product. All assays for the biochemical HTS were initially run in duplicate at a single concentration (10 uM for CYP450 assays and 25 uM for all others). […] Each assay was run with positive and negative controls, and concurrent controls on every plate. The follow-up (secondary) screen tested active chemical-pairs in concentration series, as well as a few additional assays not tested in the primary screen, some selected negative inactives, and several cases re-run in the concentration series for confirmatory purposes.

human Dopamine Transporter (DAT), SLC6A3 (gene 6531), sequence (Q01959 whole entry, looked up): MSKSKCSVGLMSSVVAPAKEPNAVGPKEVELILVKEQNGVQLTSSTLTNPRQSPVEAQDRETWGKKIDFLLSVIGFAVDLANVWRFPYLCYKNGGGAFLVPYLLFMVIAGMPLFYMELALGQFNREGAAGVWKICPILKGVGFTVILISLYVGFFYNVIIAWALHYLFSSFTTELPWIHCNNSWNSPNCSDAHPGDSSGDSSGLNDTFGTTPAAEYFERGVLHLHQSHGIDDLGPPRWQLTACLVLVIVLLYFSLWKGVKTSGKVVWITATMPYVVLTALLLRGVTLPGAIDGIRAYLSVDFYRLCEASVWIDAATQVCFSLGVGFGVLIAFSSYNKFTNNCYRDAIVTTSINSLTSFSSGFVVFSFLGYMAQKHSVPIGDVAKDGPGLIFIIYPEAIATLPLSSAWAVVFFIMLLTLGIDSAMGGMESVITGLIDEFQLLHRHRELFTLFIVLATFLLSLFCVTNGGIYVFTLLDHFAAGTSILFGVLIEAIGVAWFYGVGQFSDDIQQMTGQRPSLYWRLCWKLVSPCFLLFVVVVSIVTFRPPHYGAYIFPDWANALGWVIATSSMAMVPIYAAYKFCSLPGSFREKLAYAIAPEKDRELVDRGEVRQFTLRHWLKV

| Structure (SMILES) | AC50 | outcome |
| --- | --- | --- |
| COc1ccc(O)c(C(C)(C)C)c1 | 8.78 µM (active) | – |
| CCCCCCCCCC[N+](C)(C)CCCCCCCCCC | 5.73 µM (active) | – |
| CC(C)(c1ccccc1)c1ccc(O)cc1 | 5.98 µM (active) | – |
| Nc1ccc(-c2ccc(N)cc2)cc1 | – | inactive |
| ClC(Cl)=C(c1ccc(Cl)cc1)c1ccc(Cl)cc1 | – | inactive |
| Cc1cc(-c2ccc(N)c(C)c2)ccc1N | 19.5 µM (active) | – |
| C[C@]12CCC(=O)C=C1CC[C@@H]1[C@@H]2CC[C@@]2(C)[C@H]1CC[C@]2(C)O | – | inactive |
| Oc1ccc(C(c2ccc(O)cc2)(C(F)(F)F)C(F)(F)F)cc1 | 30.9 µM (active) | – |
| CCC(C)(c1ccc(O)cc1)c1ccc(O)cc1 | 7.9 µM (active) | – |
| CCCCCCOC(=O)c1ccccc1C(=O)OCCCCCC | – | inactive |
| Cc1ccccc1CO[C@@H]1C[C@@]2(C(C)C)CC[C@]1(C)O2 | 11.2 µM (active) | – |
| CCOC(=O)C(O)(c1ccc(Cl)cc1)c1ccc(Cl)cc1 | 3.45 µM (active) | – |
